The structures appear in SMILES notation. Records with an inconclusive call do not appear. Some of the results follow. Active and inactive are the calls of the source. Unless noted, calls come from the whole dose curve; as a rule, active = well fitted curve in the direction sought with a large enough effect; inconclusive = small, poorly fitted or top-dose-only effect, or another doubt; inactive = no such curve, though single readings can be large; an effect the other way counts as inactive or inconclusive.

Assay [1] in a line: Cytometric Cell-Based qHTS for Inhibitors of the mTORC1 Signaling Pathway in MEF (Tsc2-/-, p53-/-) Cells (AID 2660).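 Note: percent of cells above a phospho-rpS6 to PI ratio cutoff in each well; series mostly up to about 38 µM.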 In a few lines: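 Tsc2-/-, p53-/- MEFs (empty vector) exposed to compound 24 h at 37 C, fixed, stained with Alexa-488 anti-phospho-rpS6 Ser235/236 and propidium iodide. Acumen laser scanning; phospho-S6/PI ratio thresholded against 7.5 nM rapamycin, reported as % positive cells.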
(In qHTS, concentration-response curves come from the screen itself.)

A short description of assay [2]: High Content Imaging Cell-Based qHTS for Inhibitors of the mTORC1 Signaling Pathway in MEF (Tsc2-/-, p53-/-) Cells (AID 2666).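 Note: percent of cells scored positive for phospho-rpS6 Ser235/236 immunostaining by imaging.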 In a few lines: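 Inhibition of rpS6 phosphorylation is measured by immunofluorescence imaging in empty-vector Tsc2-/-, p53-/- mouse embryonic fibroblasts after 24 hrs compound exposure at 37 degree Celsius. Results are reported as % positive cells per well.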

Assay [3] is described as follows: High Content Imaging Cell-Based qHTS for Inhibitors of the mTORC1 Signaling Pathway in MEF Cells (AID 2667).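 Note: Tsc2-/- p53-/- MEFs stably re-expressing wild-type Tsc2 exposed 24 h; series mostly up to about 38 µM.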 Summed up: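 Fixed-cell imaging of phospho-S6 (Ser235/236, Alexa-488) after 24 hrs of compound treatment at 37 degree Celsius. Signal was normalized to Hoechst, and thresholds from the highest and lowest wells split cells into % active versus % non-active.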

Assay [4] is described as follows: Cytometry Cell-Based qHTS for Inhibitors of the mTORC1 Signaling Pathway in MEF cells (AID 2668).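 Note: Tsc2-/- p53-/- mouse embryonic fibroblasts stably re-expressing wild-type Tsc2; percent cells positive for phospho-rpS6 Ser235/236 relative to propidium iodide stain; series mostly up to about 38 µM.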 In a few lines: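 Read-out: phospho-rpS6 Ser235/236 immunofluorescence normalized to propidium iodide intensity, scored as % active cells against a rapamycin (7.5 nM) threshold. Cells: Tsc2-/-, p53-/- MEFs stably expressing WT Tsc2, compound-treated 24 hrs at 37 degree Celsius.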

A short description of assay [5]: Validation screen for small molecules that induce DNA re-replication in MCF 10A normal breast cells (AID 463097). Note: nearly all actives have a fitted effect of over 60% in size. In a few lines:
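250 MCF 10A cells/well; compound pin-transferred; 48 hr, 37 C, 5% CO2; Hoechst 40 min; imaged 405/500-530 nm. Hits = more high-intensity nuclei.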

Assay [6] has as its target Ubiquitin carboxyl-terminal hydrolase 2 (Homo sapiens) (UniProt O75604). Briefly: qHTS Validation Assay for Inhibitors of Ubiquitin-specific Protease USP2a Using CHOP2 as the Reporter (AID 463106). In a few lines:
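Inhibition is expressed relative to NEM as the full-inhibition control, with concentration-response curves classed by fit quality, magnitude and activity. Enzyme (USP2 core, 10nM) meets 25nM Ub-CHOP2 after compound preincubation; readings are taken at 60min.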

Assay [7] deals with DNA polymerase III PolC-type (Bacillus subtilis (strain 168)) (UniProt P13267). Briefly: qHTS Validation Assay for the Inhibitors of DNA Replication in Gram-Positive Bacteria (AID 485295). Note: potency is the fitted concentration of half-maximal effect. Summed up:
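PicoGreen fluorescence (ex 480–485/em 535–540 nm) reports dsDNA synthesized on ssM13Gori template with dNTPs/NTPs. Enzyme: holoenzyme rebuilt from purified PolC, beta subunit, SSB and primase. Compound preincubated before substrate addition; RT throughout.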

Assay [8] addresses Tumor susceptibility gene 101 protein (Homo sapiens) (UniProt Q99816). Briefly: qHTS Validation Assay for Iinhibitors of HIV-1 Budding by Blocking the Interaction of PTAP/TSG101 (AID 485342; calls by dose curve). Summed up: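 FP read-out: FITC-PTAP peptide, 50 nM final, binding Tsg101 binding domain, 10 uM final; 20 min r.t.; 10 mM HEPES pH 7.5, 0.15 M NaCl, 0.01% Tween 20, 3 mM EDTA, 0.1 mM TCEP.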

Assay [9] can be described thus: qHTS Validation Assay to Find Inhibitors of Chronic Active B-Cell Receptor Signaling (AID 485345; active = well fitted curve in the direction sought with a large enough effect in the main read-out, with a control signal flat, not every such curve was filed as active). Summed up:
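TMD8 ABC-DLBCL cells with dox-inducible green luciferase–IκBα fusion and red native luciferase; compounds 46 uM–3 nM, 4 h at 37C with doxycycline in 0.5% FBS IMDM. Green/red ratio normalized to basal and 10 uM MG-132.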

Assay [10] deals with Beta-2 adrenergic receptor (Homo sapiens) (UniProt P07550). Briefly: qHTS validation assay of beta-arrestin-biased ligands of beta2-adrenergic receptor (AID 485366). In a few lines: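 qHTS, Tango cells, 1500 cells/well, DMEM + 1% FBS. Cpd 18 hr at 37 degrees C. Luciferin/ATP/CoA detection mix, 15 min RT, luminescence read. %Activity from corrected signal; CRC fit, curve class.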

The target of assay [11] is ATP-dependent 6-phosphofructokinase (Trypanosoma brucei brucei) (UniProt O15648). Briefly: qHTS Validation Assay to Find Inhibitors of T. brucei phosphofructokinase (AID 485368). In a few lines: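 Luminescent ADP detection measures PFK turnover of fructose-6-phosphate (0.5 mM) with ATP (0.1 mM) at pH 8.0. Reaction runs 45 min at room temperature with 1.25 nM enzyme; inhibitors tested as titrations up to 57 uM.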

The nature of assay [12]: Quantitative high throughput screen for delayed death inhibitors of the malarial parasite plastid, 96 hour incubation (AID 488745). Note: nearly all actives have a fitted effect of over 70% in size. Note: potency is the fitted concentration of half-maximal effect. In a few lines: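 Readout is firefly luciferase luminescence from an integrated reporter in P. falciparum; lower signal marks inhibited growth. Cultures at 2% hematocrit and 0.1% parasitemia were treated with compound across two generations (96 h, 37 C, 5% CO2).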

Assay [13] can be described thus: Quantitative high throughput screen for delayed death inhibitors of the malarial parasite plastid, 48 hour incubation (AID 488752). Note: nearly all actives have a fitted effect of over 65% in size. Note: potency is the fitted concentration of half-maximal effect. In a few lines:
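First, compound was pinned into RPMI 1640 medium containing 0.5% Albumax. Next, reporter-parasite-infected erythrocytes were added to 2% hematocrit and 0.1% parasitemia. After 48 h at 37 C under 5% CO2, luciferase detection reagent was added and luminescence read.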

The target in assay [14] is Thioredoxin reductase 1, cytoplasmic (Rattus norvegicus) (UniProt O89049). Briefly: qHTS Assay for Substrates of Mammalian Selenoprotein Thioredoxin Reductase 1 (TrxR1) (AID 488772).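 Note: series mostly up to about 57 µM; a drop in NADPH fluorescence below the no-compound background marks a TrxR1 substrate.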 Summed up:
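In this dual-purpose format, potential substrates are identified from the first fluorescence read after selenite addition, not from the 8-minute delta. Rat enzyme is preincubated with NADPH and then with compound at ~22 deg C.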

Assay [15] has as its target Flap endonuclease 1 (Homo sapiens) (UniProt P39748). Briefly: qHTS Validation Assay for the Inhibitors of Human Flap endonuclease 1 (FEN1) (AID 488816). Note: potency is the fitted concentration of half-maximal effect. Summed up:
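Steps: add FEN1 (10 nM reagent) or buffer only; pin compounds; hold 15 min at room temperature; start with substrate, 50 nM final; read at 0 and 15 min; correct, normalize and fit a four-parameter Hill curve.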

Assay [16] concerns the target M-phase phosphoprotein 8 (Homo sapiens) (UniProt Q99549). Briefly: qHTS Validation Assay for Inhibitors for MPP8 Chromodomain Interactions with Methylated Histone Tails (AID 488949).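 Note: AlphaScreen signal from MPP8 chromodomain bound to biotinylated H3K9me3 peptide; top concentration of the series differs between compounds; nearly all actives have a fitted effect of over 55% in size.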 In a few lines: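 AlphaScreen read-out: streptavidin donor and nickel chelate acceptor beads (final 10 ug/mL), 30 min in the dark at RT. Complex of 50 nM MPP8 and 50 nM b-H3(1-18)K9me3 peptide had been exposed to compounds for 30 min beforehand.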

Assay [17] addresses Chromobox protein homolog 1 (Homo sapiens) (UniProt P83916). Briefly: qHTS Validation Assay for Inhibitors of HP1-beta Chromodomain Interactions with Methylated Histone Tails (AID 488953).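 Note: loss of AlphaScreen luminescence from HP1-beta binding biotinylated H3K9me3 peptide; series mostly up to about 110 µM; nearly all actives have a fitted effect of over 50% in size.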 Summed up:
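Disruption of preformed HP1-beta:H3K9me3 peptide complexes (both 50 nM, PBS pH 7.4 with 0.01% Tween-20) is measured by AlphaScreen after 30 min compound exposure at room temperature, using streptavidin donor and nickel chelate acceptor beads at 10 ug/mL final.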

The target in assay [18] is Endonuclease 4 (Escherichia coli (strain K12)) (UniProt P0A6C1). Briefly: Counterscreen for APE1 Inhibitors: qHTS Assay for Inhibitors of Endonuclease IV (AID 2565). Note: potency is the fitted concentration of half-maximal effect. Summed up: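 Enzyme (2 nM) + compound, 15 min RT; add 50 nM TAMRA/BHQ-2 THF-site dsDNA; kinetic read ex525/em598, 3 reads/60 s; activity = read 3 − read 1. Buffer Tris pH 7.5, 50 mM NaCl, 2 mM MgCl2, DTT, Tween-20.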

Assay [19] has as its target DNA repair nuclease/redox regulator APEX1 (Homo sapiens) (UniProt P27695). Briefly: Confirmation qHTS Assay for Inhibitors of the Human Apurinic/apyrimidinic Endonuclease 1 (APE1) (AID 2572). Note: potency is the fitted concentration of half-maximal effect; nearly all actives have a fitted effect of over 30% in size. Summed up: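 Confirmation qHTS in dose-response format: APE1 exposed to compound 15 min at RT, then reaction started with 50 nM final TAMRA/BHQ-2 abasic substrate. Three fluorescence reads 60 s apart; endpoint minus initial read gives progress.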

Assay [20] concerns the target Thioredoxin reductase 1, cytoplasmic (Rattus norvegicus) (UniProt O89049). Briefly: qHTS Assay for Inhibitors of Mammalian Selenoprotein Thioredoxin Reductase 1 (TrxR1) (AID 488773).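 Note: drop in NADPH fluorescence over an 8 min run after selenite addition; series mostly up to about 57 µM; nearly all actives have a fitted effect of over 40% in size.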 The following applies: Potency: inhibition. In a few lines:
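Inhibition is scored from the loss of NADPH fluorescence between first and last reads of an 8-min kinetic run. Selenite (400 uM) was the substrate, added after 15 min compound preincubation at room temperature.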

Sequence of Thioredoxin reductase 1, cytoplasmic (Rattus norvegicus) (O89049 whole entry, looked up): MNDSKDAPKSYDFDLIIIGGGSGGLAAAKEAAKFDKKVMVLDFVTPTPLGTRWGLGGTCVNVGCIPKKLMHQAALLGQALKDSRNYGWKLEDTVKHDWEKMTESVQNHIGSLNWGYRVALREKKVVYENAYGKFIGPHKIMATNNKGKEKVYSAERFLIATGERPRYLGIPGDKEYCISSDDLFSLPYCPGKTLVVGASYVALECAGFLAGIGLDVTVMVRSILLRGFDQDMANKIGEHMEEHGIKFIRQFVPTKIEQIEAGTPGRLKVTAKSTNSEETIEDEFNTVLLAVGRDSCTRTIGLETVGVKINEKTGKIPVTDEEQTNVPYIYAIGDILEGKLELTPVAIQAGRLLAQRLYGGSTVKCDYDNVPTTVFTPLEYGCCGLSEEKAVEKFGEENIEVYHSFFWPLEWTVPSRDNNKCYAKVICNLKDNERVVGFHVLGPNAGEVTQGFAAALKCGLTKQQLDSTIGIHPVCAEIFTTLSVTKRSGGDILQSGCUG
Sequence of Chromobox protein homolog 1 (Homo sapiens) (P83916 whole entry, looked up): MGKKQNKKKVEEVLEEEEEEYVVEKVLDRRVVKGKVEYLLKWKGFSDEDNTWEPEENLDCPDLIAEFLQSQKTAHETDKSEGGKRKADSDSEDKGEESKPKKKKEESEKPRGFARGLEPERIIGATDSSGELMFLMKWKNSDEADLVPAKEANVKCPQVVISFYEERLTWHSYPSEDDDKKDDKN
Sequence of DNA polymerase III PolC-type (Bacillus subtilis (strain 168)) (P13267 whole entry, looked up): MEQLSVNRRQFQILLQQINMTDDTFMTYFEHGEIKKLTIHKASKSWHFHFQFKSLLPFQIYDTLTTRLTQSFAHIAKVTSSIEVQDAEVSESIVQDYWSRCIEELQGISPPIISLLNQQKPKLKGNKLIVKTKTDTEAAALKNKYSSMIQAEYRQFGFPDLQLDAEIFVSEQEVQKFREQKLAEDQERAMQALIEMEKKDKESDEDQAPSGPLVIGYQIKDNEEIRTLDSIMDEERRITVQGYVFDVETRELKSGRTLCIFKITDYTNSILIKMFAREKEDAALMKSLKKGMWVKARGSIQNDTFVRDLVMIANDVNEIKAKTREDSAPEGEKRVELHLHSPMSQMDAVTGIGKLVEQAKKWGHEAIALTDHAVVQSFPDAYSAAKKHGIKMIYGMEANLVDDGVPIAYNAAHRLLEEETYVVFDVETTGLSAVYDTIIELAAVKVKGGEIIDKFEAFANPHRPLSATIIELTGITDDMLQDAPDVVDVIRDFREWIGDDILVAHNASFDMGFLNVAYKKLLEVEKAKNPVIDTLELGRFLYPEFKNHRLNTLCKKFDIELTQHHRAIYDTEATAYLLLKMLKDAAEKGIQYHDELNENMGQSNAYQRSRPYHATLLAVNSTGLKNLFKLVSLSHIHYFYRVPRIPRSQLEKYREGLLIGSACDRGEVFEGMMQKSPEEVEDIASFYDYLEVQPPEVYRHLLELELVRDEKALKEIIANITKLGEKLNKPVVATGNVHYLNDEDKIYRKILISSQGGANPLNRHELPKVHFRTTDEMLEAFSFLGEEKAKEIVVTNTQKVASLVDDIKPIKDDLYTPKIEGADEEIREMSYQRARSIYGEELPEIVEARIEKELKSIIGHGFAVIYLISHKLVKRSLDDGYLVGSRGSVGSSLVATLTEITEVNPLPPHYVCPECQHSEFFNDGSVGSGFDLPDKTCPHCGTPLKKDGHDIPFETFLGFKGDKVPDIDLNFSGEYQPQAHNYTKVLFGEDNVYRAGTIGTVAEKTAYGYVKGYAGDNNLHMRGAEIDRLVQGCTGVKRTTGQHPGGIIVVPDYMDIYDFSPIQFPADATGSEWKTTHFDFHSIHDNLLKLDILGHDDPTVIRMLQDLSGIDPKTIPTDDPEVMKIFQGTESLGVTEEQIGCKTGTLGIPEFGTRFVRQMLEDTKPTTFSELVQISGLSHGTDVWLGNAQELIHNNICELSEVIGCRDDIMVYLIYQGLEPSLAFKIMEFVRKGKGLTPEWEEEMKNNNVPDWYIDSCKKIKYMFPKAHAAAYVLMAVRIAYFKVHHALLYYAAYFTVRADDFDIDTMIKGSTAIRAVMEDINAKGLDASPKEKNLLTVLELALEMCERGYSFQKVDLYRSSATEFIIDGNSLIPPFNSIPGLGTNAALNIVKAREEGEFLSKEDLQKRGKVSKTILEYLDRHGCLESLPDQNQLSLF
Sequence of ATP-dependent 6-phosphofructokinase (Trypanosoma brucei brucei) (O15648 whole entry, looked up): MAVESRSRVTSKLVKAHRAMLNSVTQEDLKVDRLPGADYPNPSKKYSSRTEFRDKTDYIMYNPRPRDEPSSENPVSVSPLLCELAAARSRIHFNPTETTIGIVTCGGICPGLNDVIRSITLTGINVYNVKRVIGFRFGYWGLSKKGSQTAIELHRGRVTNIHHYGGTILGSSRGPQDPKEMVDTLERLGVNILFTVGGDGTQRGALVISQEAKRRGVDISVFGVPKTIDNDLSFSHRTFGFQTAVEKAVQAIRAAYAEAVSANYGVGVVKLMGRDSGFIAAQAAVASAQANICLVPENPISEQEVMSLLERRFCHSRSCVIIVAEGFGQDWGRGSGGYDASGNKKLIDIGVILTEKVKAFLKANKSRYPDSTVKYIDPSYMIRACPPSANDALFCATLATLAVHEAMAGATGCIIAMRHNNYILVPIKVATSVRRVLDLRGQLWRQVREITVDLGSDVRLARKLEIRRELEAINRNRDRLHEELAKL
Sequence of Beta-2 adrenergic receptor (Homo sapiens) (P07550 whole entry, looked up): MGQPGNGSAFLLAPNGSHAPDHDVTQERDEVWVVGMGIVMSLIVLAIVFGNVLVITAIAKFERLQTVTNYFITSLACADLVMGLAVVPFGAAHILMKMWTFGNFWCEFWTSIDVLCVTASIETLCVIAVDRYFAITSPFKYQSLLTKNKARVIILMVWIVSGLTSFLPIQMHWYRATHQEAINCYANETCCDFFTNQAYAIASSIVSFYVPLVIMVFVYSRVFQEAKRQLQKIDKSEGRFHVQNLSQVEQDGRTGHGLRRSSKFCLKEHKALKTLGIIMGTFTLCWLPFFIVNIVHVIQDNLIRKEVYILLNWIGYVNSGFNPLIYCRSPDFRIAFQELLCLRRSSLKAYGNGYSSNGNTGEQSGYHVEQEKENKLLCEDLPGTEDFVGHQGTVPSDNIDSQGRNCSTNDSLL
Sequence of Flap endonuclease 1 (Homo sapiens) (P39748 whole entry, looked up): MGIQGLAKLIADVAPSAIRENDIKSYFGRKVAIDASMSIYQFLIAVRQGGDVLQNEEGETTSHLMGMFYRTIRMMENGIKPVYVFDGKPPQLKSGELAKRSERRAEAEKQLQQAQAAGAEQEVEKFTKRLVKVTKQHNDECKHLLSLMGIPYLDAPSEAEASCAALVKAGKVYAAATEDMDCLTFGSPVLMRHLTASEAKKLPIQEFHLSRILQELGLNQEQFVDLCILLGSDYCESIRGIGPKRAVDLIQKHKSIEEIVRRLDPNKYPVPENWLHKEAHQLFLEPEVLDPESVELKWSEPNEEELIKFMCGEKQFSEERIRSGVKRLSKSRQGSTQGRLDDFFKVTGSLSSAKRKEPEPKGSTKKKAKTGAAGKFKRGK
Sequence of M-phase phosphoprotein 8 (Homo sapiens) (Q99549 whole entry, looked up): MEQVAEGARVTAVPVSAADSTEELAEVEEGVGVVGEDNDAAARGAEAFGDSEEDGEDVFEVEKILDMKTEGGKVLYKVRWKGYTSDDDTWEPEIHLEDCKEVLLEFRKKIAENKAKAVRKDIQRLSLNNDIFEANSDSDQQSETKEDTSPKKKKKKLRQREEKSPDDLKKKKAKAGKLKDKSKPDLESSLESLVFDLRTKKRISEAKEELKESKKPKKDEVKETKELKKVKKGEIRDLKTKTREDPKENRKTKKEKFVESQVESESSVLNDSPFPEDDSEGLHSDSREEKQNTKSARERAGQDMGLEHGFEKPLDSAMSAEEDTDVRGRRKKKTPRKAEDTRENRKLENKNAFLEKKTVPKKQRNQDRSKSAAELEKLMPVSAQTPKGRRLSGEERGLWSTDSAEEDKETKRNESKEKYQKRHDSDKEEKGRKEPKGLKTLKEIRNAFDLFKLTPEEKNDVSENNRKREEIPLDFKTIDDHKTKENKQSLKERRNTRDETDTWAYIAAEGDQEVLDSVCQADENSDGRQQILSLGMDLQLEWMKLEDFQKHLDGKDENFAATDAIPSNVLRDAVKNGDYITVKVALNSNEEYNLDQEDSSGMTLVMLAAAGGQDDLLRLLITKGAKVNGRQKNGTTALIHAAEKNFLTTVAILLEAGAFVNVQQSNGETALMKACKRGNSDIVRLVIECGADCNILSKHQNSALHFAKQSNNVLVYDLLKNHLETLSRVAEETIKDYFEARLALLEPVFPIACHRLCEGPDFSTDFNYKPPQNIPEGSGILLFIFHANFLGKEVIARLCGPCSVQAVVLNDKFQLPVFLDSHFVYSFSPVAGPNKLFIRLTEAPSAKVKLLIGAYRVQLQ
Sequence of Ubiquitin carboxyl-terminal hydrolase 2 (Homo sapiens) (O75604 whole entry, looked up): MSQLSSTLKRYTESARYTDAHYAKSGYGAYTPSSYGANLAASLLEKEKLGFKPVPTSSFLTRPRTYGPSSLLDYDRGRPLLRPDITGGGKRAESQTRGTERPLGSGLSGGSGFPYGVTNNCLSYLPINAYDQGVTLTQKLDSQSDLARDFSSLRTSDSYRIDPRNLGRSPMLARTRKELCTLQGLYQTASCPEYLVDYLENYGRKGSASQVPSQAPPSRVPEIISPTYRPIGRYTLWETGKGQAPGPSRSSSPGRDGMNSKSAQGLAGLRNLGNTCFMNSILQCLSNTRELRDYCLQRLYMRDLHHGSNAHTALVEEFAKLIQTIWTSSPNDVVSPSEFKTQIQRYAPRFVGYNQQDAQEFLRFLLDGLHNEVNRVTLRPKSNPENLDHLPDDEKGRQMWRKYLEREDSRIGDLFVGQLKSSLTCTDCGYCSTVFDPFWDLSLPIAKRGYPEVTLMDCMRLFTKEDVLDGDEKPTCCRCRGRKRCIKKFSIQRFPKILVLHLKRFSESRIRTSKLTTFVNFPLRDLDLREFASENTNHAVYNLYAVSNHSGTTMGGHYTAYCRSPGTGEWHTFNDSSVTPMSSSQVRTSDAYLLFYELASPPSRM

On to `O=C1NC(O)=NC1(c1ccccc1)c1ccccc1`, for which the result in assay [1], in assay [8], in [9] and in assay [10] was inactive. Also, the Potency entry in [2], in assay [3], in assay [4], in assay [5], in assay [6] and in assay [7] was “inactive” each time. Besides, the Potency entry in assay [11], in assay [12], in assay [13], in assay [14], in [15] and in [16] was “inactive” each time. Moreover, the Potency entry in assay [17] is “inactive”.
With `C[N+](C)(CCCCCC[N+](C)(C)CCCN1C(=O)c2cccc3cccc(c23)C1=O)CCCN1C(=O)c2cccc3cccc(c23)C1=O`, the Potency in assay [18] is 3.55 µM (active); in assay [19] it was 4.47 µM (active); in [7] it was 10.6 µM (active); in assay [12] it was 0.928 µM (active); in [13] it was 0.294 µM (active); in assay [15], 2.99 µM (active). The compound was classed as inactive in assay [1], in assay [8], in [9] and in [10]. Moreover, the Potency result in [2], in assay [3], in [4], in assay [5], in [6] and in [14] was “inactive” in each case. Further, the Potency entry in assay [20], in assay [16] and in assay [17] was “inactive” in each case.
Consider `Clc1ccc(N2CCN(Cc3c[nH]c4ncccc34)CC2)cc1`, for which the compound was called inactive in [1], in assay [8] and in assay [10]. Besides, the Potency result in [2], in assay [3], in assay [4], in [5], in assay [6] and in [7] was “inactive” in each case. Besides, the Potency entry in [11], in assay [12], in assay [13], in assay [14], in assay [15] and in assay [16] was “inactive” each time.
For `CN1C2CCC1CC(OC(=O)C(O)c1ccccc1)C2` (stereo not drawn), the call in [1], in [8] and in assay [9] was inactive. In addition, the Potency result in assay [2], in assay [3], in [4], in assay [5], in assay [6] and in [7] was “inactive” each time. Besides, the Potency result in [11], in [12], in assay [13], in [15], in assay [16] and in assay [17] was “inactive” in each case.
`c1ccc(-c2ccccn2)nc1`: the compound was classed as inactive in [1], in [8], in assay [9] and in assay [10]. Further, the Potency result in assay [2], in assay [3], in assay [4], in [5], in [6] and in [7] was “inactive” in each case. Also, the Potency result in [12], in [13], in assay [14], in [20], in [15] and in assay [16] was “inactive” in each case. Also, the Potency entry in assay [17] is “inactive”.
For the compound `CN(C)C(N)=NCCC[C@H](N)C(=O)O`, the compound was classed as inactive in assay [1], in assay [8], in assay [9] and in assay [10]. Also, the Potency result in assay [2], in assay [3], in [4], in assay [5], in [6] and in assay [7] was “inactive” throughout. Also, the Potency entry in assay [11], in [12], in assay [13], in assay [14], in assay [20] and in assay [15] was “inactive” in each case. In addition, the Potency result in [16] and in assay [17] was “inactive” each time.
Turning to `CC1(C)CCC=[N+]1[O-]`, the call in assay [1], in assay [8], in [9] and in [10] was inactive. Further, the Potency entry in [2], in assay [3], in [4], in assay [5], in assay [6] and in assay [7] was “inactive” each time. Moreover, the Potency result in assay [12], in assay [13], in assay [14], in assay [20], in [15] and in [16] was “inactive” each time. Also, the Potency result in assay [17] was “inactive”.
